The text below walks through data of PubChem BioAssay (Tox21).

Unmarked numbers belong to inactive results. Inconclusive results are not listed. Activity calls are given as the source filed them. Unless noted, calls come from the whole dose curve; as a rule, active = well fitted curve in the direction sought with a large enough effect in the repeat runs; inconclusive = weak or mixed curves; inactive = no such curve, though single readings can be large; an effect the other way counts as inactive or inconclusive.

Test [1] can be described thus: A CellTox Green Cytotoxicity Assay to monitor cytotoxicity in HepG2 cells - 8 hour (AID 1224890). Note: nearly all actives have a fitted effect of over 45% in size. The essentials:
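First, HepG2 cells (600/well) mixed with reagent were plated; second, after 5 h at 37 C they received compounds via pintool; third, fluorescence was measured at 0 h through 40 h at 8 h intervals.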

A short description of test [2]: qHTS assay to identify small molecule antagonists of the estrogen receptor alpha (ER-alpha) signaling pathway using the BG1 cell line in the presence of 0.1 nM 17-beta-estradiol - cell viability counter screen (AID 1259241). Note: nearly all actives have a fitted effect of over 40% in size. In outline:
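VM7Luc4E2, 4,000 cells/well, phenol red-free medium + 10% charcoal-stripped FBS; 24 hr plating; cpd + 0.1 nM E2 final, 22 hr 37C/5% CO2; CellTiter-Fluor 30 min, fluorescence.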
For orientation: qHTS replaces the single test concentration by a dilution series.

Test [3] in a line: qHTS assay to identify small molecule antagonists of the androgen receptor (AR) signaling pathway using the MDA cell line in the presence of 0.5 nM R1881 - cell viability counter screen (AID 1259242). Note: nearly all actives have a fitted effect of over 45% in size. In outline: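 qHTS format. MDA-kb2 (MMTV-luc, AR/GR responsive) + cpd + 0.5 nM R1881 final, 16 hr 37C/0% CO2 → CellTiter-Fluor 30 min → fluorescence intensity.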
A short description of test [4]: qHTS assay to identify small molecule HDAC inhibitors (AID 1259364).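 Note: wild-type HCT-116 cells with endogenous class I/II HDAC activity; top concentration of the series differs between compounds; nearly all actives have a fitted effect of over 45% in size.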 In outline:
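Quantitative high-throughput format: overnight-seeded HCT-116 cells got compounds for 2 hr at 37C; HDAC-Glo I/II reagent added, 30 min RT, luminescence measured.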

Test [5] in a line: qHTS assay to identify small molecule HDAC inhibitors - cell viability counter screen (AID 1259365). Note: series mostly up to about 92 µM; nearly all actives have a fitted effect of over 50% in size. The essentials: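 Luminescence from CellTiter-Glo, developed 30min at room temperature, reports viability of wild-type HCT-116 cells treated 2hr with compounds at 37 C and 5% CO2 after overnight plating.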
Test [6] is described as follows: qHTS assay to identify small molecule agonists of the sonic hedgehog signaling (Shh) pathway - cell viability counter screen (AID 1259366). Note: nearly all actives have a fitted effect of over 50% in size. In outline: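 Cytotoxicity counter screen run in the same wells as the Shh reporter assay. NIH/3T3 cells carrying a Gli1 response element–driven luciferase were treated with DMSO-dissolved compounds for 24hr, and live-cell protease activity was measured with CellTiter-Fluor.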

A short description of test [7]: qHTS assay to identify small molecule antagonists of the sonic hedgehog signaling (Shh) pathway - cell viability counter screen (AID 1259367). Note: nearly all actives have a fitted effect of over 55% in size. In outline: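 Viability was read by CellTiter-Fluor fluorescence in the same wells, reagent added 23 hr into compound treatment and incubated 1 hr at 37C. The 3T3 Gli1-Luc reporter cells (2,000/well) received conditioned medium after compound and ran 24 hr.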

The nature of test [8]: qHTS assay to identify small molecule agonists of the sonic hedgehog signaling (Shh) pathway (AID 1259368; calls by dose curve;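 note: NIH/3T3-derived 3T3Gli1-Luc cells carrying a stable Gli1-driven firefly luciferase reporter; series mostly up to about 92 µM; nearly all actives have a fitted effect of over 15% in size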). The essentials:
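Quantitative high-throughput format using a Gli1-driven firefly luciferase reporter line derived from NIH/3T3 cells. After a 24 hr compound treatment at 37 C and 5% CO2, luminescence reported Gli1 response element activity.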

Test [9] is described as follows: qHTS assay to identify small molecule antagonists of the sonic hedgehog signaling (Shh) pathway (AID 1259369; calls by dose curve; note: nearly all actives have a fitted effect of over 45% in size; note: potency is the fitted concentration of half-maximal effect). In outline: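 Stable Gli1-Luc reporter NIH/3T3 clone; quantitative HTS in stimulated mode with conditioned medium. Luminescence measured after 24hr compound treatment at 37 C.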
Test [10] can be described thus: qHTS assay to identify small molecule agonists of the androgen receptor (AR) signaling pathway in the presence of an antagonist - cell viability counter screen (AID 1259379).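 Note: MDA-kb2 human breast cancer cells carrying an MMTV luciferase reporter; series mostly up to about 92 µM; nearly all actives have a fitted effect of over 25% in size.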 The essentials:
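Nilutamide-containing (3.0uM final) MDA-kb2 cultures, 3,000 cells/well, were treated with compounds across 15 concentrations. After 16 hr at 37C with no CO2, cell viability was determined by CellTiter-Fluor fluorescence in the luciferase assay wells.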

The nature of test [11]: qHTS assay to identify small molecule agonists of the estrogen receptor beta (ER-beta) signaling pathway - cell viability counter screen (AID 1259380). Note: nearly all actives have a fitted effect of over 30% in size. Note: potency is the fitted concentration of half-maximal effect. In outline: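 Steps: plate ER-beta-UAS-bla HEK293T cells, rest 6 hr; add compounds in DMSO; incubate 16 hr at 37C, 5% CO2; add FRET substrate 2 hr; add CellTiter-Glo, wait 30 min at room temperature; read luminescence.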

Test [12] is described as follows: qHTS assay to identify small molecule antagonists of the estrogen receptor beta (ER-beta) signaling pathway - cell viability counter screen (AID 1259382).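 Note: HEK293T cells carrying ER-beta-UAS-bla reporter stimulated with estradiol; series mostly up to about 92 µM; nearly all actives have a fitted effect of over 55% in size.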 The essentials:
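Viability is scored by CellTiter-Glo luminescence (30 min, room temperature) in ER-beta-UAS-bla HEK293T wells already read for reporter fluorescence. Compound exposure lasts 16 hr at 37C alongside 1nM 17-beta-estradiol in charcoal-stripped serum medium.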

A short description of test [13]: qHTS assay to identify small molecule agonists or antagonists of the thyroid stimulating hormone receptor (TSHR) signaling pathway - wild type cell line counter screen (AID 1259384; calls by dose curve). The essentials: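 Counter screen in untransfected Hek293: compounds (15-point titration, triplicate) plus phosphodiesterase inhibitor Ro20-1724 added after 18 h plating; 30 min RT. Intracellular cAMP via competitive d2/cryptate immunoassay, 1 h incubation.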

The target of test [14] is Estrogen receptor (Homo sapiens) (UniProt P03372). The test can be described thus: qHTS assay to identify small molecule antagonists of the estrogen receptor alpha (ER-alpha) signaling pathway using the BG1 cell line in the presence of 0.1 nM 17-beta-estradiol (AID 1259244). Note: nearly all actives have a fitted effect of over 50% in size. The essentials: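 Reporter is a stably transfected luciferase under four estrogen responsive elements in VM7Luc4E2 cells expressing native full-length ER-alpha; inhibition of 0.1 nM (final) 17beta-estradiol-driven signal over 22 h is read by luminescence.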

Test [15] is described as follows: qHTS assay to identify small molecule phospholipidosis (PLD) inducers (AID 1259344; active = well fitted curve in the direction sought with a large enough effect; an effect the other way counts as inactive or inconclusive). In outline: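 Phospholipid accumulation was scored by imaging: fixed, Hoechst-counterstained HepG2 cells stained with LipidTOX Red after 24 h compound exposure at 37 C. Read-outs were pit count and pit intensity per well or per cell, with amiodarone and DMSO controls.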
Test [16] addresses Estrogen receptor beta (Homo sapiens) (UniProt Q92731). Put plainly: qHTS assay to identify small molecule agonists of the estrogen receptor beta (ER-beta) signaling pathway (AID 1259377; active = well fitted activation curve with a large enough effect in the signal ratio in the repeat runs, not every such curve was filed as active; the % refers to the signal ratio). The essentials: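 HEK293T ER-beta-UAS-bla; 2% charcoal-stripped FBS; cells pre-incubated 6 hr, compound 16 hr, 37C/5% CO2; LiveBLAzer B/G FRET substrate 2 h RT; fluorescence intensity read.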

The target is the same in test [17]. Put plainly: qHTS assay to identify small molecule antagonists of the estrogen receptor beta (ER-beta) signaling pathway (AID 1259378; active = well fitted inhibition curve with a large enough effect in the signal ratio in the repeat runs, not every such curve was filed as active; the % refers to the signal ratio). In outline: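 Antagonist mode: compounds added to beta-lactamase reporter HEK293T ER-beta-UAS cells stimulated with E2 (1nM final), 16 hr at 37C. LiveBLAzer B/G FRET substrate, 2 hours room temperature, fluorescence read-out.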

The target of test [18] is Estrogen receptor (Homo sapiens) (UniProt P03372). The test can be described thus: qHTS assay to identify small molecule agonists of the estrogen receptor alpha (ER-alpha) signaling pathway in the presence of an antagonist (AID 1259383; calls by dose curve; note: top concentration of the series differs between compounds; nearly all actives have a fitted effect of over 15% in size). In outline: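 Readout was ERE-driven luciferase luminescence in VM7Luc4E2 cells, which express full-length ER-alpha endogenously. Compounds were tested at 15 concentrations for 22hr alongside 10.0nM ICI-182,780 (final concentration).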

Test [19] has as its target Androgen receptor (Homo sapiens) (UniProt P10275). Put plainly: qHTS assay to identify small molecule agonists of the androgen receptor (AR) signaling pathway in the presence of an antagonist (AID 1259381; calls by dose curve; note: nearly all actives have a fitted effect of over 15% in size). In outline:
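Reporter-gene luminescence from MDA-kb2 cells exposed 16hr at 37C (0% CO2) to 15-point compound titrations with 3.0uM final nilutamide as AR antagonist.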
% is set by controls: 0 for no effect and ±100 for the full control effect.

Sequence of Estrogen receptor (Homo sapiens) (P03372 whole entry, looked up): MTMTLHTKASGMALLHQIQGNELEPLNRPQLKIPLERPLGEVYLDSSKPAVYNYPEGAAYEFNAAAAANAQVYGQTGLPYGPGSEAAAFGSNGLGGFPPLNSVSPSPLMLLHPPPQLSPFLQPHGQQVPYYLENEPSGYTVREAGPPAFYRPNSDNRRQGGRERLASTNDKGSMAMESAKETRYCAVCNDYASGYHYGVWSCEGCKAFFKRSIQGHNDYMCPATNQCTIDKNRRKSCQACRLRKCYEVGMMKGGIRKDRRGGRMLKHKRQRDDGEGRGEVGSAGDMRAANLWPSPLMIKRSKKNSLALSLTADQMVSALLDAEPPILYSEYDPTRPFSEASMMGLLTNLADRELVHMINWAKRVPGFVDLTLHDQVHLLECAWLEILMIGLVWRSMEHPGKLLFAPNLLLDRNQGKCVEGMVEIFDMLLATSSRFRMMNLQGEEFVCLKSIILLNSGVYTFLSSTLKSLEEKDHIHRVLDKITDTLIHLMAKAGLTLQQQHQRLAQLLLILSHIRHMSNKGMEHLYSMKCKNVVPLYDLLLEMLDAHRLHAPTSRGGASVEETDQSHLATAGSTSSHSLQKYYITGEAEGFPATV
Sequence of Estrogen receptor beta (Homo sapiens) (Q92731 whole entry, looked up): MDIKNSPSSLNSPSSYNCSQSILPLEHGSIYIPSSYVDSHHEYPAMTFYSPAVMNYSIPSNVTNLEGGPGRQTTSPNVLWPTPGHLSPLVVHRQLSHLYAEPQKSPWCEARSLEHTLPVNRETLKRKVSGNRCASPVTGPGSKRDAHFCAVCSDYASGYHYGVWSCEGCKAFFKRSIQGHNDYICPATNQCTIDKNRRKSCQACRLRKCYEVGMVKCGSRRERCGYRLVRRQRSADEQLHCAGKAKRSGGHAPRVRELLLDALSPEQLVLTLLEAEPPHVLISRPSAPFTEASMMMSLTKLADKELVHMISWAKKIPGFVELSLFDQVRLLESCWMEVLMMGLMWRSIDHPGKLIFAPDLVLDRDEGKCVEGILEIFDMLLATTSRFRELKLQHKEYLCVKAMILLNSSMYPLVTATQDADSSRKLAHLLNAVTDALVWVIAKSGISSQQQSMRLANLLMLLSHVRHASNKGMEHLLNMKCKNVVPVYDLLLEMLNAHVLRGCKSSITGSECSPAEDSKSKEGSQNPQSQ
Sequence of Androgen receptor (Homo sapiens) (P10275 whole entry, looked up): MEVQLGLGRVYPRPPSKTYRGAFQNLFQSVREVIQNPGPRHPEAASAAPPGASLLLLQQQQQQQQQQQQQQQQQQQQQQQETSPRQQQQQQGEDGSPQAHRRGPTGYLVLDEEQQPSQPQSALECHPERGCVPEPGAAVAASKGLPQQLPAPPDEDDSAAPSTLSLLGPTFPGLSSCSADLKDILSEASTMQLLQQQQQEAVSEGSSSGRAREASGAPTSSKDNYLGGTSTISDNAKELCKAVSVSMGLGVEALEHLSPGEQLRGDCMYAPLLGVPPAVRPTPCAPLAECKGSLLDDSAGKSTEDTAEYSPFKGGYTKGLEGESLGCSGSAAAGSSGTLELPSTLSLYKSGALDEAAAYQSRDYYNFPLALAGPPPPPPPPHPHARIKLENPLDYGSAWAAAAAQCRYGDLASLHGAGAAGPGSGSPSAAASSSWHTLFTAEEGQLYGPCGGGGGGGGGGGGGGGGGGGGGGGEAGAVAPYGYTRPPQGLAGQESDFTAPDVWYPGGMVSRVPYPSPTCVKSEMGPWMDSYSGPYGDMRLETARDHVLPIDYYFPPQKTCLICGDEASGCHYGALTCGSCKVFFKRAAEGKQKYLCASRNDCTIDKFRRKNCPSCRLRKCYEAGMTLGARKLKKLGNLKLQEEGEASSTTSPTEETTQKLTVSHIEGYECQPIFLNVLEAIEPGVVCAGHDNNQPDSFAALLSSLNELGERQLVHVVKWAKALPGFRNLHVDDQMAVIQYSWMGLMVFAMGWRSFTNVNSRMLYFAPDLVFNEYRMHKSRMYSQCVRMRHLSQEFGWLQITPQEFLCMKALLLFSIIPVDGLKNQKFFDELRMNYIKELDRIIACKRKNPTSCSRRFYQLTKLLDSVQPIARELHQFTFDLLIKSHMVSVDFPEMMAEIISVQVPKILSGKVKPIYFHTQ

Regarding `C1CSCCS1`, the Potency result in [1], in test [2], in test [4], in test [6], in [7] and in test [8] was “inactive” each time. Moreover, the Potency entry in [9], in test [10] and in [11] was “inactive” each time. Also, the outcome in test [3], in test [5], in test [12] and in test [13] was inactive.
In the case of `CCNCCO`, the Potency entry in test [1], in test [2], in test [4], in test [6], in [8] and in test [9] was “inactive” throughout. Further, the Potency entry in test [10] and in [11] was “inactive” throughout. Also, the outcome in test [3], in [5], in test [12] and in [13] was inactive.
`CN1CCN(c2c(F)cc3c(=O)c(C(=O)O)cn(CCF)c3c2F)CC1`: the Potency entry in test [1], in test [2], in [14], in [4], in test [6] and in [7] was “inactive” throughout. Also, the Potency result in [8], in test [9], in test [17], in test [10] and in [18] was “inactive” throughout. Besides, the molecule was classed as inactive in [15], in test [5], in [16], in test [12] and in [13].
As for `CCCCCCC`, the Potency entry in test [1], in test [2], in test [4], in test [6], in test [7] and in test [8] was “inactive” each time. Further, the Potency result in test [9], in test [10], in test [11] and in [18] was “inactive” throughout. The outcome in test [3], in test [5], in test [12] and in [13] was inactive.
Consider `ICCc1ccccc1`, for which the Potency result in test [1], in [2], in test [4], in test [8], in test [17] and in test [10] was “inactive” each time. The Potency entry in test [18] was “inactive”. The outcome in test [3], in [5], in [16], in [12] and in test [13] was inactive. Moreover, the Potency in test [9] was 16.9 µM (active).
Consider `O=C(O[C@@H](C(=O)O)[C@@H](OC(=O)c1ccccc1)C(=O)O)c1ccccc1`, for which the Potency entry in [1], in [2], in test [4], in test [6], in [8] and in [9] was “inactive” in each case. Moreover, the Potency result in [17], in test [10], in test [11] and in test [18] was “inactive” each time. The outcome in [3], in [5] and in [12] was inactive.
On to `FC(F)(F)C(Cl)(Cl)Cl`, for which the Potency result in test [1], in test [2], in test [4], in test [6], in test [7] and in [9] was “inactive” each time. The Potency result in test [17], in test [10], in test [11] and in [18] was “inactive” in each case. Moreover, the result in test [3], in test [5], in test [16], in [12] and in test [13] was inactive.
As for `C=CC1CO1` (stereo not given), the Potency result in test [1], in [2], in [4], in [6], in [7] and in test [8] was “inactive” in each case. Also, the Potency result in test [9] and in test [10] was “inactive” each time. The result in test [3], in [5], in test [12] and in test [13] was inactive.
With `NC(Cc1ccc(F)cc1)C(=O)O` (stereo not given), the cytotoxicity increase in [1] is 1.46% [at 6.97 µM]. In addition, the activity change, negative = cytotoxicity in test [2] is 0.956% [at 8.39 µM]; in [5], 4.97% [at 8.39 µM]; in test [10], -0.068% [at 8.39 µM]; in test [11], 1.35% [at 8.39 µM]; in [12] it was 1.79% [at 8.39 µM]. The figures for the viability change, negative = cytotoxic in test [3] and in [6] were 3.8% [at 8.39 µM] and -12.8% [at 8.39 µM], respectively. The activity change, negative = inhibition was -2.41% [at 8.39 µM] in [4] and -11.4% [at 8.39 µM] in [9]. Moreover, in test [8], the activity change is 0.322% [at 8.39 µM, hits give high values]. Further, the activation in test [16] was -1.32% [at 8.39 µM]. For the same molecule, in [17], the activity, negative = inhibition is 7.98% [at 8.39 µM]. For the same molecule, the cAMP activity change in [13] was -1.15% [at 8.39 µM].
As to `Cc1ccc(C(C)C)cc1O`, the Potency entry in test [1], in test [2], in test [4], in test [6], in [7] and in [8] was “inactive” each time. Moreover, the Potency result in test [9], in test [17] and in [10] was “inactive” in each case. Further, the outcome in [3], in test [5], in [12] and in test [13] was inactive.
As to `CCCCCCOc1ccc(N)cc1`, the Potency entry in test [1], in [2], in test [6], in test [7], in [8] and in test [10] was “inactive” throughout. Further, the outcome in test [3] and in test [5] was inactive. Also, the Potency in test [11] was 17.2 µM (active).
Regarding `Cc1nc(-c2ccccn2)ncc1C(=O)Nn1cc(C)c2cc(F)ccc21`, the Potency entry in [1], in test [2], in test [4], in [6], in [7] and in test [8] was “inactive” in each case. Further, the Potency result in test [10], in [19] and in [18] was “inactive” throughout. Also, the outcome in test [3], in test [5] and in test [13] was inactive.
In the case of `CN1CCC[C@@H]1Cc1c[nH]c2ccc(CCS(=O)(=O)c3ccccc3)cc12`, the Potency result in test [1], in test [2], in test [4], in [6], in test [8] and in test [17] was “inactive” in each case. For the same molecule, the Potency result in [10] and in test [11] was “inactive” each time. For the same molecule, the outcome in [3], in [5], in test [16], in test [12] and in test [13] was inactive. Further, the Potency in test [9] is 13.3 µM (active).
